Screening results deposited in PubChem by National Center for Advancing Translational Sciences (NCATS).
PLK1 PBD inh = inhibitors of human PLK1 polo-box domain binding; P53350; Plk1 PBD binding of FITC phosphopeptide, fluorescence polarization; Potency, µM, inactives show max response, negative = inhibition, usual class: inhibitors; actives 2.8% (n = 360,000); further: series mostly up to about 57 µM; nearly all actives have a fitted effect of over 65% in size
VDR inhibitor = vitamin D3 receptor (human) inhibition. Potency, µM, for inactives: max response, negative = inhibition, most hits filed as inhibitors. actives 0.93% (n = 400,000). VDR-SRC2-3 peptide fluorescence polarization, 2 h. P11473. AID 504847
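Inhibition of the VDR/SRC2-3 peptide interaction is quantified by fluorescence polarization. Compounds (23 nl, pintool) incubate with the reagents for 2 hours at ambient room temperature.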
DT40 TDP1 no CPT = qHTS for Inhibitors of human tyrosyl-DNA phosphodiesterase 1 (TDP1): qHTS in cells in absence of CPT | DT40 Tdp1-/- hTDP1 cells, no CPT, ATP luminescence, 48 h | Potency, µM (titrated, usually from 46.2 µM), without a hit: at the highest dose activity change, negative = growth inhibition, usual class: inhibitors | actives 15% (n = 420,000) | AID 686978, 2013; further: nearly all actives have a fitted effect of over 55% in size
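Growth kinetics read by CellTiter-Glo luminescence after ≥48 hr at 37 °C. Cells: DT40 Tdp1-/- stably carrying human TDP1, 400 per well, compound exposure in the absence of CPT (DMSO vehicle).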
KAT2A inh = GCN5L2 (KAT2A) acetyltransferase inhibition. Q92830. GCN5L2 HAT assay, ThioGlo1 CoA-SH fluorescence. Potency, µM (titrated, usually from 58.9 µM), for the others: at the highest dose activity change, negative = inhibition, most hits filed as inhibitors. actives 0.21% (n = 390,000)
Target sequence (Q92830 whole entry, looked up): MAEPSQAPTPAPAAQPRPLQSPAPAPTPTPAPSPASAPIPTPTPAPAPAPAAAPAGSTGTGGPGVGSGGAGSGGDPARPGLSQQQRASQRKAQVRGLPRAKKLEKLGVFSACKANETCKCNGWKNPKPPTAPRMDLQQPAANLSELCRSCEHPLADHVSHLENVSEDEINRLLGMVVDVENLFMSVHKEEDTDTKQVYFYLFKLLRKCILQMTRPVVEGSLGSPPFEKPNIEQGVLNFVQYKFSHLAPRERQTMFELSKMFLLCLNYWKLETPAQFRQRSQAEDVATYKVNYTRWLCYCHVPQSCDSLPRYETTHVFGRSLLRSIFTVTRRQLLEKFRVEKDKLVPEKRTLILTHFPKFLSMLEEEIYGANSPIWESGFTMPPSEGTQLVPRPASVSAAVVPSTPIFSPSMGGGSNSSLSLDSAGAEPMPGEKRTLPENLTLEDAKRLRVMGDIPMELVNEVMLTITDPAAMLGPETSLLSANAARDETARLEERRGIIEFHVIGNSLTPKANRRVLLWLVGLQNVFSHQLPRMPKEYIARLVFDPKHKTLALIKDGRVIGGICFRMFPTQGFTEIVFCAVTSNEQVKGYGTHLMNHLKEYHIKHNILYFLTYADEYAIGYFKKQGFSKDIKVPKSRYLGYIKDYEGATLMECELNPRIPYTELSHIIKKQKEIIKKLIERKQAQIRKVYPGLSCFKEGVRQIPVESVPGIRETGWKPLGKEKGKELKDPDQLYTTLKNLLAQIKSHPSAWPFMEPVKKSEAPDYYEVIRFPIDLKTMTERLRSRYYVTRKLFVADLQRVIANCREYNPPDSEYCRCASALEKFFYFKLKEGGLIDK
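Fluorescence readout, Ex340nm/Em540nm: ThioGlo1 (50uM final) reacts with free CoA thiol released as 20nM GCN5L2 acetylates H3(1-25) peptide (75uM) using acetyl-CoA (70uM). Compound and enzyme sat 15 min beforehand; 20 min room-temperature reaction.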
DT40 TDP1 CPT = DT40-hTDP1 cell growth loss with CPT; chicken DT40 Tdp1-/-;hTDP1 cells + 20 nM CPT, ATP luminescence, 48 h; Potency, µM (series often up to 46.2 µM), inactives show top-dose activity change, negative = growth inhibition, most hits filed as inhibitors; actives 12% (n = 420,000); AID 686979; further: nearly all actives have a fitted effect of over 55% in size
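Chicken DT40 Tdp1-/- cells complemented with human TDP1, 400 cells/well, exposed to compounds plus 20 nM camptothecin for at least 48 h at 37 C; viability read as ATP content by CellTiter-Glo luminescence.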
TDP1 block = inhibitors of human tyrosyl-DNA phosphodiesterase TDP1. Potency, µM (top dose mostly 130 µM), for the others: top-dose activity change, negative = inhibition, usual class: inhibitors. recombinant TDP1, AlphaScreen DNA substrate cleavage. actives 0.28% (n = 350,000); further: nearly all actives have a fitted effect of over 40% in size
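Enzyme-compound mixtures sat 15 min at room temperature, followed by a 5 min reaction with 15 nM final substrate and 10 min with AlphaScreen beads. Recombinant human Tdp1 was used at 1 nM final.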
* hit, by the source's call; [ ] = another dose, or the depositor's remark. A selection: hits, their analogues and other compounds. The true share with any hit is near 18%. The call rests on the fitted dose curve; in most records, active means well fitted curve in the direction sought with a large enough effect; inconclusive means small, poorly fitted or top-dose-only effect, or another doubt; inactive means no such curve, though single readings can be large; an effect the other way counts as inactive or inconclusive. On the % scale 0 is the no-effect control and ±100 the full control effect; potency means the concentration at half of the fitted maximal effect.

CC(=O)c1ccc(NC(=S)NCc2ccc(Cl)cc2Cl)cc1 was read as PLK1 PBD inh -2%, VDR inhibitor -10%, DT40 TDP1 no CPT 23µM*, KAT2A inh -2%, DT40 TDP1 CPT inconclusive and TDP1 block 0%.
Screening Cn1c(/C(C#N)=N/O)nc2ccccc21 returned PLK1 PBD inh 0%, VDR inhibitor 8%, DT40 TDP1 no CPT 11%, KAT2A inh -4%, DT40 TDP1 CPT 12% and TDP1 block 0%.
C/C=C/c1ccc2oc(-c3ccc(O)cc3)c(C)c2c1 was read as VDR inhibitor 7%, DT40 TDP1 no CPT -8%[9.04 µM], DT40 TDP1 CPT 2%[9.04 µM] and TDP1 block 10%.
Screening CCN(CC)CCCNC(=O)Cn1c(-c2cccs2)cc2cc(Cl)ccc21 returned VDR inhibitor 12%, DT40 TDP1 no CPT 21µM*, KAT2A inh 3%, DT40 TDP1 CPT inconclusive and TDP1 block 6%.
Screening CCc1nc2oc3cc(OC)ccc3c(=O)c2c(=O)n1Cc1ccco1 returned PLK1 PBD inh -18%, VDR inhibitor 17%, DT40 TDP1 no CPT -28%, KAT2A inh -6% and DT40 TDP1 CPT -8%.
`CCc1cccc(NC(=O)Cn2c(=O)n(CC(=O)NCCc3ccccc3)c(=O)c3ccccc32)c1` gave VDR inhibitor -15%, DT40 TDP1 no CPT inconclusive, KAT2A inh -21%, DT40 TDP1 CPT inconclusive and TDP1 block -5%.
CNC(=O)c1ccsc1NC(=O)CS(=O)(=O)c1ccc(Cl)cc1 was read as PLK1 PBD inh -1%, VDR inhibitor 0%, DT40 TDP1 no CPT -10%, KAT2A inh -5%, DT40 TDP1 CPT inconclusive and TDP1 block 8%.
CCOC(=O)N1CCC(NC(=O)c2cc(C(=O)NCc3ccc(F)cc3)ccc2CO)CC1 was read as PLK1 PBD inh inconclusive, VDR inhibitor -6%, DT40 TDP1 no CPT 12µM*, KAT2A inh -2%, DT40 TDP1 CPT inconclusive and TDP1 block 0%.
CCc1ccc(NC(=S)NC2CCN(Cc3ccccc3)CC2)cc1 was read as PLK1 PBD inh 5%, VDR inhibitor 3%, DT40 TDP1 no CPT 12µM*, KAT2A inh -1%, DT40 TDP1 CPT 7.3µM* and TDP1 block 4%.
Cc1cc(C(=O)Nc2c(C)nn(Cc3ccccc3Cl)c2C)no1 was read as PLK1 PBD inh -8%, VDR inhibitor 1%, DT40 TDP1 no CPT -12%, KAT2A inh -5%, DT40 TDP1 CPT -27% and TDP1 block 0%.
CC(NC(=O)CN1C(=O)NC2(CCCCC2)C1=O)c1ccc(S(N)(=O)=O)cc1 (stereo not given) was read as PLK1 PBD inh 0%, VDR inhibitor -5%, DT40 TDP1 no CPT -5% and DT40 TDP1 CPT inconclusive.
For Cc1ccc(Cl)cc1N(CC(=O)NC(C)c1ccccc1)S(C)(=O)=O (stereo not given) the results were PLK1 PBD inh inconclusive, VDR inhibitor -5%, DT40 TDP1 no CPT -13%, KAT2A inh -5% and DT40 TDP1 CPT -6%.
For CCCCNC(=O)N1CCCC(C(=O)c2cc(C)c(OC)c(C)c2)C1 (stereo not given) the results were PLK1 PBD inh -14%, VDR inhibitor -8%, DT40 TDP1 no CPT 16µM*, KAT2A inh 0% and DT40 TDP1 CPT inconclusive.
`CCC(C)(C)c1ccc(OCCCC[n+]2ccccc2)c(C(C)(C)CC)c1` gave PLK1 PBD inh -12%, VDR inhibitor -15%, DT40 TDP1 no CPT 0.012µM*, KAT2A inh -7%, DT40 TDP1 CPT 0.58µM* and TDP1 block 1%.
For Cc1nnc(SCC(=O)NC2CCCC(C)C2C)n1N (stereo not given) the results were PLK1 PBD inh 0%, VDR inhibitor -7%, DT40 TDP1 no CPT 2%, KAT2A inh 0%, DT40 TDP1 CPT -1% and TDP1 block 0%.
`Cn1c(=O)oc2cc(S(=O)(=O)Nc3cccc(C(=O)O)c3)ccc21` gave PLK1 PBD inh -2%, VDR inhibitor 5%, DT40 TDP1 no CPT -9%, KAT2A inh 2%, DT40 TDP1 CPT -2% and TDP1 block 4%.
`Cc1ccc(C(=O)NNC(=S)NC(=O)c2ccc(Cl)cc2)cc1` gave PLK1 PBD inh -9%, VDR inhibitor 5%, DT40 TDP1 no CPT inconclusive, KAT2A inh -28%, DT40 TDP1 CPT 16µM* and TDP1 block 8%.
OCCC1CN(Cc2ccc3cc(Cl)ccc3n2)CCN1Cc1ccsc1 (stereo not given) was read as PLK1 PBD inh -7%, VDR inhibitor 26%, DT40 TDP1 no CPT inconclusive, KAT2A inh 0%, DT40 TDP1 CPT 13µM* and TDP1 block 5%.
Cc1cc(C)n2nc(CNC(=O)c3ccc(Cl)cc3)nc2n1 was read as VDR inhibitor 11%, DT40 TDP1 no CPT -4%, KAT2A inh -1%, DT40 TDP1 CPT -8% and TDP1 block 3%.
CCCCC(CC)Cn1c(Oc2ccccc2)nc2c1c(=O)n(C)c(=O)n2C (stereo not given) was read as VDR inhibitor -7%, DT40 TDP1 no CPT inconclusive, KAT2A inh -11%, DT40 TDP1 CPT inconclusive and TDP1 block -7%.
`CCOc1ccc(CC2NCCc3cc(OCC)c(OCC)cc32)cc1OCC` (stereo not given) gave PLK1 PBD inh -5%, VDR inhibitor inconclusive, DT40 TDP1 no CPT 4.1µM*, KAT2A inh 0%, DT40 TDP1 CPT 3.7µM* and TDP1 block -5%.
For COc1ccc(NC(=O)C(=O)NCCc2csc3nc(-c4ccccc4F)nn23)cc1OC the results were VDR inhibitor 7%, DT40 TDP1 no CPT 3%, KAT2A inh -19%, DT40 TDP1 CPT 0% and TDP1 block 2%.
`CCOC(=O)N1CCN(S(=O)(=O)N2CCCC(C(=O)NCc3ccccc3OCC)C2)CC1` (stereo not given) gave PLK1 PBD inh -10%, DT40 TDP1 no CPT inconclusive and DT40 TDP1 CPT inconclusive.
Cc1nc2c(O)c3c(c(O)c2nc1C)C1C=CC3CC1 was read as PLK1 PBD inh -9%, VDR inhibitor 0%, DT40 TDP1 no CPT 0.52µM* and DT40 TDP1 CPT 0.46µM*.
O=C(NN=C1CCCCCC1)NC1CCCCC1 was read as PLK1 PBD inh -5%, VDR inhibitor 1%, DT40 TDP1 no CPT -11%, KAT2A inh 2%, DT40 TDP1 CPT 14% and TDP1 block -3%.
`COC(=O)c1ccc(NC(=O)CSc2cn(CC(=O)N3CCCCC3)c3ccccc23)cc1` gave VDR inhibitor 6%, DT40 TDP1 no CPT inconclusive, KAT2A inh -3%, DT40 TDP1 CPT 21µM* and TDP1 block 3%.
`CCCC1OC2CC3C4CCC5=CC(=O)C=CC5(C)C4C(O)CC3(C)[C@]2(C(=O)CO)O1` (stereo not given in full) gave VDR inhibitor -7%, DT40 TDP1 no CPT inconclusive, KAT2A inh 3%, DT40 TDP1 CPT 16µM* and TDP1 block 5%.
